The whole screen tested about 99,000 compounds, of which about 340 (0.34%) were called active. The sample as a whole holds a higher share of actives than the screen did. A number with no mark means an inactive call. Cut-off read from the data, not from the text of the source: active = TR-FRET ratio above about 2300; inactive = the rest.
Test: TR-FRET detection interference compounds, primary screen, artefact control for PPARgamma SRC-1 recruitment agonists, biochemical, TR-FRET emission ratio (AID 1051)
Conditions: TR-FRET detection artefact counter-screen, at 8 µM, hits give high values

SMILES	TR-FRET ratio
Cc1ccc(C(=O)NCC(=O)O)cc1S(=O)(=O)N1CCCCC1	1790
CCCOc1ccc(N/C=C/C(=O)C(C)(C)C)cc1	1770
CN1CCN(S(=O)(=O)c2cccc(C(=O)N3CCc4ccccc43)c2)CC1	1760
CC(CC(=O)O)CC(=O)NNC(=O)c1cccc(Br)c1 (centres undefined)	1850
Cc1nc2ccccc2c(C)c1C(=O)c1ccc(F)cc1	1400
O=C(CCC1CCCN(Cc2ccc(O)c(Cl)c2)C1)NCc1ccccc1F (centres undefined)	1790
CC(=O)N1c2ccccc2N(Cc2ccc([N+](=O)[O-])cc2)C(=O)C1(C)C	1840
Cc1ccc(NC(=S)N(CCN2CCCCC2)Cc2ccco2)cc1C	1560
COC(=O)c1ccc(NC(=S)Nc2cccc(C)n2)cc1	1830
COC(=O)c1onc(-c2c(OC)cc(OC)cc2OC)c1C(=O)OC	1640
COc1ccc(/C=C(\C#N)C(=O)ONC2=NCCCCC2)cc1	1820
CS/C(=C\[N+](=O)[O-])Nc1ccc(C)cc1	1980
Cc1cc(C)cc(NC(=S)NCCCN2CCOCC2)c1	1640
CCN(CC)c1ccc(C(=O)c2cnc(/N=C/N(C)C)s2)cc1	1790
COc1cc(NS(=O)(=O)c2ccc(NC(=O)c3ccc(S(=O)(=O)N4CCCCC4)cc3)cc2)ncn1	1650
CSc1nc2c(c(=O)[nH]1)C(c1cccc(Cl)c1Cl)CC(=O)N2 (centres undefined)	1770
Cn1c(=O)cc(SCC(=O)N2CCCC2)c2cc(Cl)ccc21	3640 (active)
CCSC1=NCCN1C(=O)c1ccc(S(=O)(=O)N(CC)CC)cc1	1800
C=CCO/N=C/C1=C(O)C(C(=O)OC)C(C)(C)CC1=O (centres undefined)	1870
O=C(Nc1ccc([N+](=O)[O-])cc1)C1(c2ccccc2)CCOCC1	1740
Cc1coc(C)c1C(=O)CC1(O)C(=O)N(C)c2ccc(Cl)cc21 (centres undefined)	1870
CSc1nc2ccccc2c(=O)n1Cc1ccc(F)cc1	1720
CSc1ccc(/C=N/N2CCN(Cc3ccccc3Cl)CC2)cc1	1700
Cc1ccc(-c2nc(-c3cccnc3)sc2CC(=O)Nc2ccc(C)c(Cl)c2)cc1	2930 (active)
Cc1nc2ccccc2n1CC(=O)N/N=C/c1cccnc1	1750
COc1ccc(CCC(=O)OCC(=O)Nc2ccc(C)c(S(=O)(=O)N(C)C)c2)cc1	1760
CC(=O)c1cccc(CN2CCC(CO)(Cc3ccccc3)CC2)c1	1590
CC1CC(C)(C)NC(=S)N1CCC(=O)N1CCN(Cc2ccccc2)CC1 (centres undefined)	1810
COc1ccc(NC(=O)COC(=O)c2ccncc2)c(OC)c1	1980

Source: PubChem BioAssay AID1051 (The Scripps Research Institute Molecular Screening Center, 2008)
